In the library only some 1.6% were active in any assay of this set; here they are far more common.
Coupling enz = coupling enzyme interference in Giardia aldolase counter-screen. coupling enzyme system counterscreen, AmpLite Red fluorescence. activity change, negative = inhibition, % at 58.2 µM, hits read low. actives 0.67% (n = 290,000); in the data active = activity change below about -30%; also: % is scaled to controls: 0 for no effect and ±100 for the full control effect
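Activity here indicates interference with the coupling reaction, not aldolase inhibition. Compounds at 57.5 uM final met coupling enzymes for 10 min at RT; substrate and AmpLite Red detection followed, with a 525/598 nm fluorescence read after 20 min.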
RXFP1 agonist = RXFP1 (human) receptor agonism. HEK293T-RXFP1 cAMP TR-FRET, 30 min; response scale: percent of porcine relaxin response, buffer zero. Q9HBX9. AID 2676. actives 0.3% (n = 370,000). Potency, µM (titrated, usually from 57.5 µM), for inactives: top-dose activation, usual class: activators; active = well fitted activation curve with a large enough effect; inconclusive = small, poorly fitted or top-dose-only effect; also: potency is read from the fitted curve at half-maximal effect; % is scaled to controls: 0 for no effect and ±100 for the full control effect; nearly all actives have a fitted effect of over 60% in size
Target sequence (Q9HBX9 whole entry, looked up): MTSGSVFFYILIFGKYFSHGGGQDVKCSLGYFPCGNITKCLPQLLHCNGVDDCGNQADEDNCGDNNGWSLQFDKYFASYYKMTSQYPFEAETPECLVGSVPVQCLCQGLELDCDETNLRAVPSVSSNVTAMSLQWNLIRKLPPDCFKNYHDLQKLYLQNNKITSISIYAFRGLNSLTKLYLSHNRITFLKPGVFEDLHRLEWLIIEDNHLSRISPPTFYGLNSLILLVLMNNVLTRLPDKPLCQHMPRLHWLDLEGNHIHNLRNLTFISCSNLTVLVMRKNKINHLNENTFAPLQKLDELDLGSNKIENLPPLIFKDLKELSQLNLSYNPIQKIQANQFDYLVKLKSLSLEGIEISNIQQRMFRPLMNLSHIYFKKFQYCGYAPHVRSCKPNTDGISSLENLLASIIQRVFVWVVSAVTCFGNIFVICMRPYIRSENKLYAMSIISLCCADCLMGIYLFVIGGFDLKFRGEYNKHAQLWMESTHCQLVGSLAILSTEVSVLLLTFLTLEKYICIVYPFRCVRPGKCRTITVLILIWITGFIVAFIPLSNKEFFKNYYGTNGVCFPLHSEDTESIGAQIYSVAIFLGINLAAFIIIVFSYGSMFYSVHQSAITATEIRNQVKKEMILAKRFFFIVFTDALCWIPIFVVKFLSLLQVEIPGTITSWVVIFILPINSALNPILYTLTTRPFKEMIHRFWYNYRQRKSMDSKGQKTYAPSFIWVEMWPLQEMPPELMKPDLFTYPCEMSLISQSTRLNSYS
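cAMP rise read by TR-FRET after 30 min, 37C compound exposure (up to 58 uM) in RXFP1-transfected HEK293 cells with Ro 20174 present. EC50 from Hill-equation fits, with 29 nM porcine relaxin as 100% and buffer as basal.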
RXFP1 antag = RXFP1 (human) relaxin receptor antagonism; AID 1259400; actives 0.59% (n = 350,000); activity change, negative = inhibition, % at 57.5 µM; HEK293-RXFP1, relaxin-stimulated cAMP HTRF, 30 min; active compounds read low;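 active = activity change of -60% or lower, but not beyond a set lower limit; inconclusive = change between -60% and -40%, or beyond the set limit; inactive = change above -40%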; also: % is scaled to controls: 0 for no effect and ±100 for the full control effect
gsp antagonist = antagonizes gsp, the McCune-Albright syndrome mutation | Potency, µM (titrated, usually from 76.9 µM), inactives show top-dose activity change, negative = inhibition, actives largely listed as inhibitors | gsp-mutant cells, cAMP HTRF, 30 min | actives 0.4% (n = 340,000); calls by dose curve; cell line not stated here;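 also: intracellular cAMP measured with PDE inhibitor Ro 20-1724 present during compound exposure; potency is read from the fitted curve at half-maximal effect; % is scaled to controls: 0 for no effect and ±100 for the full control effect; nearly all actives have a fitted effect of over 65% in size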
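Cells in G418 medium, seeded 16-24 h, 37C; buffer exchange to DPBS + 1 mM CaCl2, 0.5 mM MgCl2, 0.05% BSA; cpds in DMSO + […] (300 uM stock), 30 min 37C; HTRF cAMP detection.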
gsp agonist = agonists of gsp mutant (McCune-Albright syndrome) | AID 624287 | gsp mutant cells, cAMP HTRF, 30 min | actives 0.13% (n = 340,000) | Potency, µM (top dose mostly 76.9 µM), for the others: at the top dose activation (cAMP increase), most hits filed as activators; active = well fitted activation curve with a large enough effect; inconclusive = small, poorly fitted or top-dose-only effect, or another doubt; inactive = no such curve, though single readings can be large or run the other way; cell line not stated here;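 also: phosphodiesterase inhibitor Ro 20-1724 added with compounds to block cAMP breakdown; potency is read from the fitted curve at half-maximal effect; nearly all actives have a fitted effect of over 60% in size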
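Cells stably selected in G418 were plated at 2000/well, grown 16-24 hr, then given compounds in DMSO with the PDE inhibitor […] (300 uM solution added) for 30 min at 37C; cAMP was read by HTRF.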
Giardia killer = Giardia lamblia killing. Giardia lamblia trophozoite viability. AID 540267. activity change, % at 7.66 µM, hits read low. actives 0.15% (n = 340,000); in the data active = activity change below about -80%; inconclusive = between about -30% and that limit;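 also: parasites exposed to compound for two days anaerobically before the ATP read; % is scaled to controls: 0 for no effect and ±100 for the full control effect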
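Trophozoite viability was measured as ATP-dependent luminescence, read 15-30 min after reagent addition. Before that, parasites at 100 cells/well were exposed to compounds for 48 h, anaerobically, at 37 deg C.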
Active calls of the source: *; [ ] = another dose, or the depositor's remark.

For COc1cccc(Cl)c1NC(=O)N1CCc2c([nH]c3ccccc23)C1C(F)(F)F (stereo not given) the results were Coupling enz -3.8, RXFP1 agonist -2.1%, RXFP1 antag -74.7*, gsp antagonist -14.8%, gsp agonist inconclusive and Giardia killer -6.3.
`Cc1ccc(C)c(S(=O)(=O)c2nnn3c2nc(Nc2ccc(F)c(Cl)c2)c2sccc23)c1` gave RXFP1 agonist 4.2% and RXFP1 antag -18.5.
O=C(O)[C@@H]1[C@H]2C[C@H]3c4[nH]c5ccccc5c4CCN3C[C@@H]2CC[C@@H]1O was read as RXFP1 agonist -0.9%, RXFP1 antag 9.2, gsp antagonist -9.3% and Giardia killer -2.8.
Screening O=C(O)c1cccc(NC2=C(Cl)C(=O)c3ccccc3C2=O)c1 returned Coupling enz -19.5, RXFP1 agonist 6.9%, RXFP1 antag -20.0, gsp antagonist 50.1µM*, gsp agonist inconclusive and Giardia killer 6.7.
`O=c1c(O)cc(C2Oc3cc(O)cc(O)c3CC2O)cc2c(C3Oc4cc(O)cc(O)c4CC3O)cc(O)c(O)c12` (stereo not given) gave Coupling enz -74.7*.
Screening CS(=O)(=O)c1ccc(-c2cn3ccccc3n2)cc1 returned RXFP1 antag -4.2.
COc1ccc(-c2cn[nH]c2-c2ccc(OCc3ccc(F)cc3)cc2O)cc1OC was read as Coupling enz -10.9, RXFP1 agonist 1.9%, RXFP1 antag -72.9*, gsp antagonist -16.2%, gsp agonist -31.4%[15.4 µM] and Giardia killer -20.4.
`O=C(CS(=O)(=O)c1ccccc1)c1cc2cc(F)ccc2oc1=O` gave RXFP1 agonist -0.5%, RXFP1 antag -72.4*, gsp antagonist 2.2%, gsp agonist -17.2% and Giardia killer -21.2.
Screening C/C(CC(=O)Nc1ccc(N(C)C)cc1)=N\NC(=O)Cc1csc(N)n1 returned Coupling enz -31.6*, RXFP1 agonist -6.4%, RXFP1 antag 14.4, gsp antagonist -12.3%, gsp agonist 21.1% and Giardia killer -13.4.
Oc1cc(Nc2ccc(N3CCCCC3)cc2)cc2cccnc12 was read as RXFP1 agonist 0.9%.
`OCCNC(=S)Nc1ccc2nsnc2c1` gave Coupling enz -46.8*, RXFP1 agonist 12.9%, RXFP1 antag -21.2, gsp antagonist -2.6%, gsp agonist -1.7% and Giardia killer -12.0.
`COc1ccc(N2C(=O)[C@H]3[C@@H](C2=O)C2c4ccccc4C=NN2[C@H]3C(=O)C(C)(C)C)cc1` (stereo not given in full) gave Coupling enz 0.4, RXFP1 agonist 1.2%, RXFP1 antag 11.6, gsp antagonist -5.2%, gsp agonist 16.5% and Giardia killer -12.9.
CN1CCc2cc3c(c4c2[C@H]1[C@H](O)c1ccccc1-4)OCO3 was read as Coupling enz -32.3*, RXFP1 agonist 4.5%, gsp antagonist 0.5% and Giardia killer 0.4.
`O=S(=O)(Nc1nc2ccccc2nc1NCc1ccco1)c1ccc(Cl)cc1` gave Coupling enz 11.1, RXFP1 agonist 1.7%, RXFP1 antag -13.3, gsp antagonist -23.1%, gsp agonist inconclusive and Giardia killer 20.5.
`CCOC(=O)CCN1C(=O)[C@H]2[C@H]3[C@H](O)[C@H](O)C/C(=N/OCC(C)C)[C@@H]3CC[C@@H]2C1=O` gave Coupling enz -0.2.
O=[N+]([O-])c1ccc(O)c(C=Nc2ccc3oc(Cc4ccc(Cl)cc4)nc3c2)c1 was read as Coupling enz -35.3* and RXFP1 agonist -3.9%.
For N#Cc1nc(-c2ccc(OCc3ccc(Cl)cc3)cc2)oc1N1CCCCCC1 the results were Giardia killer 2.2.
`CCOC(=O)OCC1OC(c2ccccc2)C=CC1OC(=O)OCC` (stereo not given) gave Coupling enz 0.4.
For COc1ccc(N=C2NC(=O)/C(=C/c3ccco3)S2)cc1 the results were Coupling enz 1.5, RXFP1 agonist -1.1%, RXFP1 antag -9.9, gsp antagonist -19.3%, gsp agonist -13.7% and Giardia killer 21.3.
CCC(C)NC(=O)C(Cc1ccccc1)NS(=O)(=O)c1ccc2c(c1)CCC(=O)N2 (stereo not given) was read as RXFP1 agonist -0.6%, RXFP1 antag -71.2*, gsp antagonist 2.8%, gsp agonist 10.9% and Giardia killer -21.4.
For O=C(C1CCCCC1)N(Cc1cccnc1)c1nc2c(F)cccc2s1 the results were RXFP1 agonist 0.8% and RXFP1 antag -71.6*.
Screening CCOC(=O)/C(C#N)=C/c1cc2ccccc2nc1N1CCCCC1 returned Coupling enz -0.2, RXFP1 agonist 14.1µM*, RXFP1 antag -1.5, gsp antagonist 2.7%, gsp agonist 11.2µM* and Giardia killer 11.6.
Screening CC(C)c1ccc(NC(=O)c2snc3ccc(Cl)cc23)cc1 returned Coupling enz -4.1, RXFP1 agonist -2.2%, RXFP1 antag -3.9, gsp antagonist 28.2µM*, gsp agonist 17.6% and Giardia killer -11.1.
CN1CCN(CC(=O)O)CC1 was read as Coupling enz 4.4, RXFP1 agonist -0.1%, RXFP1 antag 7.8, gsp antagonist 12.9%, gsp agonist 20µM* and Giardia killer 0.3.
Screening O=C1NC(=Nc2ccccc2)S/C1=C\C=C\c1ccco1 returned Coupling enz 3.3, RXFP1 agonist 1.3%, RXFP1 antag -102.0*, gsp antagonist -23.8%, gsp agonist -30.2% and Giardia killer 4.6.
For Cc1cccc(COc2coc(CN3CCN(C(=O)c4ccco4)CC3)cc2=O)c1 the results were RXFP1 agonist 1.0%, RXFP1 antag -1.2, gsp antagonist -1.2%, gsp agonist -0.1%[15.4 µM] and Giardia killer 4.1.
`Cc1oc(-c2ccccc2)nc1CCC(=O)c1ccc(CC2SC(=O)NC2=O)cc1` (stereo not given) gave RXFP1 antag -36.8.
Screening Cc1cc(C)n(C(=O)CNC(=O)Cc2ccccc2)n1 returned Coupling enz -0.1, RXFP1 agonist 1.3%, RXFP1 antag -19.1, gsp antagonist 5.1%, gsp agonist -13.1% and Giardia killer 2.3.
`O=[N+]([O-])c1ccc(N/N=C/c2sc(N3CCOCC3)nc2-c2ccccc2)c(S(=O)(=O)Nc2ccccc2Cl)c1` gave Coupling enz -4.7, RXFP1 agonist -0.7%, RXFP1 antag -7.1, gsp antagonist 3.98µM*, gsp agonist -106.6% and Giardia killer 2.2.
